Test systems include DU-145 prostate; MALME-3M melanoma; MDA-MB-231 breast; RXF 393 renal; SF-268 CNS; SF-295 CNS; SF-539 CNS; UACC-257 melanoma; M14 melanoma; HCT-15 colon; HT29 colon; SNB-75 CNS; PC-3 prostate; LOX IMVI melanoma; U251 CNS; UACC-62 melanoma; SK-MEL-28 melanoma; SK-MEL-5 melanoma; SNB-19 CNS.
What all share (assay): NCI-60 one-dose screen, 48 h (100 = growth as untreated, 0 = no growth, -100 = all killed)
What all share (details): 10 µM unless noted

Data on nine molecules can be found in PubChem BioAssay (NCI).

The panel holds about 83,000 compounds, 20% with a hit somewhere; the sample as a whole holds those more often.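 Compound tested at a single concentration for 48 hours in 96-well plates; a percent growth value below 10 was scored as active.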 Unmarked numbers belong to inactive results. Calls of active or inactive are those of the source.

Take `O=C1/C(=C/c2ccc(OCCCOc3ccc(Cl)cc3)cc2)N=C2SCCCN12`: the growth is 94.5% with DU-145 prostate; 122% in the assay on MALME-3M melanoma; 77.3% in the assay on MDA-MB-231 breast; 110% with RXF 393 renal; 100% in the assay on SF-268 CNS; 66.7% in the assay on SF-295 CNS. Besides, the growth is 97% in the assay on SF-539 CNS; 102% with UACC-257 melanoma; 95.9% in the assay with M14 melanoma; 63.2% in the assay with HCT-15 colon; 76% in the assay with HT29 colon; 84.5% with SNB-75 CNS. Also, the growth in the assay with PC-3 prostate is 45.5%; in the assay on LOX IMVI melanoma, 68.3%.

`CN(C)c1ccc(NC(=O)c2ccc(/C=C/C(=O)c3ncc[nH]3)cc2)cc1`: the growth is 20.2% with DU-145 prostate; 87.9% in the assay with MALME-3M melanoma; 71.8% with MDA-MB-231 breast; 67.4% in the assay on RXF 393 renal; 56.2% in the assay on SF-268 CNS; 74.6% in the assay with SF-295 CNS. Further, the growth with SF-539 CNS was 6.24% (active); in the assay on UACC-257 melanoma it was 91.7%; in the assay on M14 melanoma, 67.8%; in the assay on HCT-15 colon it was 16.2%; in the assay on HT29 colon, 11.6%; in the assay with SNB-75 CNS, 68.7%. Besides, the growth in the assay with U251 CNS was 11.8%; in the assay with PC-3 prostate, 68.1%; with UACC-62 melanoma, 70.5%; in the assay with LOX IMVI melanoma, 14.7%; in the assay with SK-MEL-28 melanoma, 95.3%.

`O=C(/C=C/c1ccc(C(F)(F)F)cc1)Nc1ccc(C=C2c3ccccc3C(=O)c3ccccc32)cc1`: the growth is 72.4% with DU-145 prostate; 76.6% in the assay on MALME-3M melanoma; 77.3% in the assay with MDA-MB-231 breast; 68.4% with RXF 393 renal; 67.3% in the assay on SF-268 CNS; 59.2% with SF-295 CNS. In addition, the growth in the assay with SF-539 CNS is 83.5%; in the assay with UACC-257 melanoma it was 35.1%; in the assay with M14 melanoma it was 59.1%; in the assay on HCT-15 colon it was 47.4%; in the assay on HT29 colon, 46.5%; in the assay with SNB-75 CNS, 46.6%. Also, the growth in the assay on U251 CNS was 33.8%; in the assay on SK-MEL-5 melanoma, 44.7%; in the assay with UACC-62 melanoma, 52.2%; in the assay with LOX IMVI melanoma, 76.7%; in the assay on SK-MEL-28 melanoma it was 60.2%.

As for `Cc1nc(Nc2ccc(F)c(Cl)c2)sc1C(=O)O`, the growth is 28.2% in the assay on DU-145 prostate; 30.8% in the assay on MALME-3M melanoma; -19.8% (active) in the assay on MDA-MB-231 breast; 15.4% in the assay on RXF 393 renal; 29.3% with SF-268 CNS; 15.2% in the assay with SF-295 CNS. Further, the growth with SF-539 CNS was 24.4%; in the assay with UACC-257 melanoma it was 4.37% (active); in the assay with M14 melanoma it was 19.2%; in the assay with HCT-15 colon, 11.3%; in the assay with HT29 colon, 3.5% (active); with SNB-75 CNS, -13.4% (active). Also, the figures for the growth with SNB-19 CNS, with PC-3 prostate and in the assay on LOX IMVI melanoma were 26.2%, 7.92% (active) and 2.1% (active), respectively.

For the molecule `CSc1ccc(-c2ccccc(=O)c2O)cc1`, the growth in the assay with DU-145 prostate was 21%; with MALME-3M melanoma, 15.6%; with MDA-MB-231 breast it was 36.8%; in the assay on RXF 393 renal it was 39.3%; in the assay on SF-268 CNS, 11.5%; in the assay on SF-295 CNS, 19.4%. Moreover, the growth is 4.03% (active) in the assay on SF-539 CNS; -4.11% (active) with UACC-257 melanoma; -6.35% (active) with M14 melanoma; 26.9% with HCT-15 colon; 34.6% in the assay on SNB-75 CNS; 17.5% with SNB-19 CNS. Further, the growth is 9.54% (active) with U251 CNS; 30.9% in the assay on PC-3 prostate; -23% (active) in the assay with UACC-62 melanoma; 9.8% (active) with LOX IMVI melanoma; 26.9% in the assay on SK-MEL-28 melanoma.

On to `CN(C)[C@@H]1C(=O)C(C(=O)NCc2nc3[nH]cnc(=S)c3[nH]2)=C(O)[C@@]2(O)C(=O)C3=C(O)c4c(O)cccc4[C@@](C)(O)[C@H]3C[C@@H]12`, for which the growth in the assay with DU-145 prostate was 42.6%; in the assay on MALME-3M melanoma, 69.4%; in the assay with MDA-MB-231 breast it was 47.5%; with SF-268 CNS, 76.1%; in the assay on SF-295 CNS, 27.1%; in the assay on SF-539 CNS it was 31.8%. Further, the growth in the assay with M14 melanoma is 9.8% (active); in the assay with HCT-15 colon it was 76.7%; with HT29 colon, 64.3%; in the assay on SNB-75 CNS it was 61.8%; with SNB-19 CNS it was 84.1%; in the assay on U251 CNS, 96%. The growth in the assay with SK-MEL-5 melanoma was 75.5%; with UACC-62 melanoma it was 25.5%; with LOX IMVI melanoma it was 12.4%; with SK-MEL-28 melanoma, 118%.

On to `CN1CCN=C1c1ccc(NC(=O)c2ccc(C(=O)Nc3ccc(C4=NCCN4C)cc3)cc2)cc1`, for which the growth in the assay with DU-145 prostate was 119%; in the assay with MALME-3M melanoma, 80.6%; in the assay with MDA-MB-231 breast it was 103%; with SF-268 CNS, 111%; in the assay with SF-295 CNS, 92.9%; in the assay on SF-539 CNS, 94.1%. Also, the growth in the assay on M14 melanoma is 95.9%; in the assay with HCT-15 colon it was 108%; with HT29 colon, 98.8%; in the assay on SNB-75 CNS, 91.2%; in the assay with SNB-19 CNS it was 92%; with U251 CNS it was 93.6%. Besides, the growth is 84.7% in the assay with SK-MEL-5 melanoma, 91.8% with UACC-62 melanoma, 94.2% in the assay on LOX IMVI melanoma and 110% in the assay with SK-MEL-28 melanoma.

Take `CCOC(=O)c1sc(Nc2ccc(Cl)cc2)nc1C`: the growth is 35.5% in the assay with DU-145 prostate; 36.7% in the assay on MALME-3M melanoma; 1.04% (active) with MDA-MB-231 breast; 10.9% with RXF 393 renal; 30% in the assay with SF-268 CNS; 16.3% in the assay with SF-295 CNS. Moreover, the growth in the assay with SF-539 CNS was 25.3%; in the assay on UACC-257 melanoma, 7.95% (active); in the assay with M14 melanoma, 12.9%; in the assay with HCT-15 colon it was 13.1%; with HT29 colon, 4.65% (active); with SNB-75 CNS, -11.2% (active). The results for the growth in the assay on SNB-19 CNS, with PC-3 prostate and with LOX IMVI melanoma were 37%, 14.2% and 9.91% (active), respectively.

As to `CCCCC(=O)OCC1OC(n2cnc3c(=S)nc[nH]c32)C(OC(=O)CCCC)C1OC(=O)CCCC` (configuration not stated), the growth with DU-145 prostate is 32%; in the assay with MALME-3M melanoma it was 49.5%; in the assay on MDA-MB-231 breast, 35.6%; in the assay with SF-268 CNS, 39%; with SF-295 CNS, 30.3%; in the assay with SF-539 CNS, 20.2%. The growth in the assay on M14 melanoma was 10.4%; in the assay on HCT-15 colon it was 33.1%; in the assay with SNB-75 CNS, 51%; in the assay with SNB-19 CNS, 64.2%; in the assay with U251 CNS, 70.1%; in the assay with SK-MEL-5 melanoma it was 23.3%. For the same molecule, the results for the growth in the assay on UACC-62 melanoma, in the assay with LOX IMVI melanoma and in the assay with SK-MEL-28 melanoma were 7.37% (active), 12.1% and 85.7%, respectively.
